# Where “and” joins values, the source holds several entries; their conditions need not be identical. Identical values can stand only once. About 6,800 (1.8%) of roughly 370,000 compounds were called active. The entries come from a sample that favours actives as a whole. Unmarked numbers belong to inactive results.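 How the source made its calls: active means activation above a cutoff set at the mean of all screened compounds plus 3 SD (cut at about 10% in these data); inactive means the rest.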
# Tested on: Nuclear hormone receptor DAF-12 (Heterodera glycines), GAL4 fusion
# Test: H. glycines DAF-12 receptor agonists, primary screen, cell-based, luminescence, HEK293, GAL4 fusion, UAS-luciferase (AID 687014);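 further: 0% = DMSO wells and 100% = sodium butyrate wells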
# Conditions: HEK293 GAL4-hgDAF12 UAS-luciferase reporter, agonist luminescence; at 6.8 µM; stronger effect = higher value; normalized to butyrate control
row,Compound,activation
1,C/C(=N\Nc1ccc(Cl)nn1)c1ccccc1O,1.05%
2,COC(=O)N1Cc2ccnnc2CC1c1ccccc1Br (stereo not given),0.66%
3,O=C(CN1C(=O)c2ccccc2S1(=O)=O)N1CCc2ccccc21,-10.8%
4,CN(CCNC(=O)c1cc2c(-c3ccccc3F)nn(C)c2s1)C1CCCCC1,4.97%
5,COc1ccc(CN2C[C@H]3CON(C)[C@H]3C[C@H]2c2ccc(-c3cccc(F)c3)cc2)cc1,-1.7%
6,CCC(c1nc2ccccc2[nH]1)n1c(=O)c(-c2cccs2)nc2ccccc21 (stereo not given),1.53%
7,Cn1c(SCc2c(F)cccc2Cl)nnc1-c1cnccn1,8.5%
8,COc1ccc(-c2csc3nc(-c4ccccc4F)oc(=O)c23)cc1OC,-0.2%
9,CCOc1ccc(OCc2ccc(C(=O)N(C)c3ccccc3)o2)cc1,-0.02%
10,CCOc1ccc(N(CC(=O)Nc2c(C)n(C)n(-c3ccccc3)c2=O)S(=O)(=O)c2ccc(Cl)s2)cc1,8.38%
11,Cc1cc(O)c(NC(=O)c2ccc(C)c([N+](=O)[O-])c2)cc1C,14.1% (active)
12,Cc1ccnc(Nc2nc3ccccc3s2)n1,21.9% (active)
13,CC1CCCN(c2cccc3c2S(=O)(=O)N(Cc2ccc(F)cc2)[C@@H](C)[C@H](c2ccccc2)O3)C1 (stereo not given in full),2.2%
14,N#Cc1ccccc1NC(=O)c1cccc(COc2ccc(Cl)cc2Cl)c1,12.7% (active)
15,Cc1cccc(C(=O)Nc2c(-c3ccc(F)cc3)nc3ncccn23)c1,-2.47%
16,COc1ccc2c(c1)O/C(=C\c1ccccc1O)C2=O,13% (active)
17,Cc1cccc(-n2ncc(Cl)c(Cl)c2=O)c1,-2.03%
18,COC(=O)c1cccc(Cn2ccc3ccc(-c4ccc5ccn(C(=O)c6ccccc6C)c5c4)cc32)c1,0.42%
19,COc1ccc(C2CC(c3ccccc3)=NN2C(=O)CSc2nccc(=O)[nH]2)cc1 (stereo not given),1%
20,O=C(NS(=O)(=O)c1cccs1)[C@H]1O[C@@H](n2ccc(=O)[nH]c2=O)[C@H](O)[C@@H]1O,1.66%

row,Compound,activation
1,O=[N+]([O-])c1ccc2c(c1)Nc1nc3ccccc3nc1N2,27.2% (active)
2,COC(=O)C[C@@H]1CC[C@@H]2[C@@H](COc3ccc(NC(=O)Nc4ccc(F)c(F)c4)cc3C(=O)N2C)O1,0.28%
3,COc1ccc(NC(=O)c2cc([N+](=O)[O-])ccc2NC(=O)CNC2CCCCC2C)c(OC)c1 (stereo not given),1.77%
4,O=C(C=CC(=O)Nc1ccc(F)cc1F)Nc1ccc(F)cc1F,-0.27%
5,O=C(CCc1nnc(CCCCc2ccccc2)o1)NC(c1cccnc1)C(F)(F)F (stereo not given),1.64%
6,C/C(=N\OC(=O)c1ccccc1)c1c(C)nc2cc(C)ccn12,1.13%
7,CN1C(=O)C2CC(O)C(SC3CC4C(=O)N(C)C(=O)C4CC3O)CC2C1=O (stereo not given),-0.94%
8,O=C(Nc1ccccc1F)c1ccc(S(=O)(=O)N2CCCCCC2)cc1,4.61%
9,COc1cccc(C(=O)Nc2nnc(S(=O)(=O)N3CCOCC3)s2)c1,3.2%
10,COc1cccc(CNC(=O)C2CCCN(c3nc4ccccc4o3)C2)c1OC (stereo not given),1.01%
11,CC(=O)c1sc(N)nc1C,1.06% and 4.44%
12,CC1CN(C(=S)Nc2ccc(S(N)(=O)=O)cc2)CC(C)O1 (stereo not given),0.5%
13,NC1=NN(c2cccc(C(=O)O)c2)C(=O)C1,0.87%
14,CC(NS(=O)(=O)c1ccc(Cl)cc1)C(=O)Nc1ccc2c(c1)OCCO2 (stereo not given),1.96%
15,Cc1nn(-c2ccc([N+](=O)[O-])cc2)c(N)c1-c1ccccc1,16.8% (active)
16,COC(=O)[C@]12C[C@H](CC(=O)NCc3cccc4ccccc34)C(=O)N(CCc3ccc(OC)c(OC)c3)C1=C[C@H](C1CCCC1)O[C@@H]2C,-1.01%
17,COCc1[nH]nc2c1C(c1ccccc1)N(c1ccccc1)C2=O (stereo not given),0.79%
18,O=C(C1CCN(S(=O)(=O)c2ccccc2)CC1)N1CCN(C2CCCCC2)CC1,-4.1%
19,COc1ccc(CC(=O)NCc2nnc(SCC(=O)Nc3ncc(C)s3)n2C)cc1,3.07%
20,COc1ccc(/C=N/Nc2ncnc3sc4c(c23)CCCC4)cc1O,5.98%

row,Compound,activation
1,Cc1ccc(COc2ccc(/C=N/NC(=O)CN3CCCCC3)cc2)cc1,10.7% (active)
2,COC(=O)[C@]12C[C@H](CC(=O)NCCCN3CCCC3=O)C(=O)N(CCc3ccc(OC)c(OC)c3)C1=C[C@H](COCc1ccccc1)O[C@@H]2C,4.36%
3,Cn1c(CC2Sc3ccccc3NC2=O)nnc1SCC(=O)c1ccc(Cl)cc1 (stereo not given),2.7%
4,O=C(O)c1c(NC(=O)N2CCCC2)sc2c1CCCC2,0.58%
5,CC(/C=N/NC(=O)c1cc(-c2ccc3ccccc3c2)n[nH]1)=C\c1ccco1,20.6% (active)
6,CCCCCN1CCCCC(NC(=O)C(C)CCC)C1=O (stereo not given),2.68%
7,COc1cccc(/C=C/C(=O)Nc2ccc3c(c2)OCCO3)c1,16.9% (active)
8,COc1ccc(NC(=S)N2N=CCC2c2ccccc2)cc1 (stereo not given),16.5% (active)
9,COCCN(C(=S)Nc1ccccc1OC)C1CCN(C(C)C)CC1,-3%
10,N#Cc1ccsc1NC(=O)CN1CCCCC1,-0.08%
11,COC(=O)c1ccc(-c2noc(CN(Cc3ccccn3)CC3CCCO3)n2)cc1 (stereo not given),1.07%
12,Nc1[nH]c(C(=O)c2ccccc2)c(-c2ccc(Cl)cc2Cl)c1C(=O)c1ccccc1,0.29%
13,COc1cccc(-c2cc(CNC(=O)[C@@H](Cc3ccccc3)NC(=O)[C@H]3O[C@@H](n4cnc(C(N)=O)n4)[C@H](O)[C@@H]3O)no2)c1,3.48%
14,COc1ccc(C(=O)OCCN(C)C2CN(Cc3cn(Cc4cccc(C)c4)nn3)S(=O)(=O)C2)cc1OC (stereo not given),0.81%
15,CCc1ccccc1OCC(=O)Nc1nnc(C2CC2)s1,-2.07%
16,Fc1ccc2nc(Nc3nc4c(s3)CCCC4)sc2c1,12.8% (active)
17,COc1ccccc1C(=O)NC1CCCCN(C(C)C)C1=O (stereo not given),2.92%
18,O=C(NCCOc1ccccc1)c1ccccc1F,15% (active)
19,O=C1CCC2(CCC(c3ccc(Cl)cc3)CC2)N1CCO (stereo not given),-4.23%
20,O=C(CNC(=O)c1ccccc1)OC(C(=O)Nc1cc([N+](=O)[O-])ccc1F)c1ccccc1 (stereo not given),6.44%

# Reference: PubChem BioAssay AID687014 (The Scripps Research Institute Molecular Screening Center, 2013)
